Many of the other results were omitted from the sample, so hits are more common in it than they were.
Cycloheximide cs – Cycloheximide Counterscreen for Small Molecule Inhibitors of Shiga Toxin | cell reporter, cycloheximide protein synthesis inhibition counterscreen | max response, % | 300,000 compounds, 12% hits; in the data active = max response mostly above about 13%, no sharp cut-off; inactive = mostly below about 14%; note: read at 38.3 µM for the half of the compounds with a filed dose; 0% is about no effect
LmPK inhibitor – qHTS Assay for Inhibitors of Leishmania Mexicana Pyruvate Kinase (LmPK); Q27686; purified LmPK, Kinase-Glo ATP luminescence, 1 h; Potency, µM (doses to about 57.5 µM), inactives show at the top dose activity change, negative = inhibition, usual class: inhibitors; 290,000 compounds, 0.37% hits; note: potency is the fitted concentration of half-maximal effect; % is set by controls: 0 for no effect and ±100 for the full control effect
Target sequence (Q27686 whole entry, looked up): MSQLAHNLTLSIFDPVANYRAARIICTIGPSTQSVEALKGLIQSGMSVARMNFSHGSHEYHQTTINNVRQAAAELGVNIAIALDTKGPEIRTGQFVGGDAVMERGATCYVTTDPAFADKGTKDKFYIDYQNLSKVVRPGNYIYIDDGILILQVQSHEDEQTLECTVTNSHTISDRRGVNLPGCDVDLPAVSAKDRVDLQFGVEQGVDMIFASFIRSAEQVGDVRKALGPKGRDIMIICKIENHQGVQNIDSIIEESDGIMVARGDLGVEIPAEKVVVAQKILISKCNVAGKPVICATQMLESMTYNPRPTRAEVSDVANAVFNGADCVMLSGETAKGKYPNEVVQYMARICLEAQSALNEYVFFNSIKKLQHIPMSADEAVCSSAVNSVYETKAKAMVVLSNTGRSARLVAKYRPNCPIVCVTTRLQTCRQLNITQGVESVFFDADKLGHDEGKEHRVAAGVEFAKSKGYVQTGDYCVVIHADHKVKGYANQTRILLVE
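Pyruvate kinase activity monitored as ATP production (luciferase luminescence). Conditions: 0.1 nM enzyme, 0.5 mM PEP, 0.1 mM ADP, 1 h, RT; normalized against uninhibited and no-enzyme wells.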
Tb PYK inh – qHTS of Trypanosoma Brucei Inhibitors. pyruvate kinase (Trypanosoma brucei), Q57TT1. TbPYK enzyme, Kinase-Glo Plus ATP luminescence, 45 min. Potency, µM (titrated, usually from 76.8 µM), for inactives: at the highest dose activity, negative = inhibition, actives largely listed as inhibitors. 410,000 compounds, 0.12% hits. AID 624173, 2012; note: potency is the fitted concentration of half-maximal effect; % is set by controls: 0 for no effect and ±100 for the full control effect; nearly all actives have a fitted effect of over 50% in size
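Quantitative HTS: titrated library compounds versus trypanosomal pyruvate kinase in TEA buffer (pH 7.2) containing KCl, MgCl2, BSA and Tween-20. Reactions were initiated with ADP, 130 uM final. Kinase-Glo Plus luminescence was read after 45 min at RT.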
Shiga inhibitor – A qHTS for Small Molecule Inhibitors of Shiga Toxin. Vero cells, Shiga toxin protein synthesis inhibition reporter. inhibition, % at 38.7 µM. 290,000 compounds, 9.2% hits; in the data active = inhibition mostly above about 28%, no sharp cut-off; inactive = mostly below about 43%; note: 0% is about no effect
RE007 growth inh – qHTS Assay for Inhibitors of the HIV-1 protein Vpr; S. pombe RE007 Vpr strain, BacTiter-Glo ATP luminescence, 24 h; Potency, µM (doses to about 92.2 µM), without a hit: at the highest dose activity change, negative = less growth, actives largely listed as inhibitors; 360,000 compounds, 0.21% hits; AID 651644, 2012; active = well fitted falling curve with a large enough effect; inconclusive = small, poorly fitted or top-dose-only effect; inactive = no such curve, though single readings can be large or run the other way; note: potency is the fitted concentration of half-maximal effect; % is set by controls: 0 for no effect and ±100 for the full control effect; nearly all actives have a fitted effect of over 50% in size
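Fission yeast RE007 carrying one integrated HIV-1 vpr copy, seeded at OD 0.01 in PMG+AL medium with 23 nL pinned compound. Grown 24 h at 30 degrees; viability read by BacTiter-Glo luminescence after 5 min.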
FBPA Giardia inh – qHTS Assay for Inhibitors of Fructose-1,6-bisphosphate Aldolase from Giardia Lamblia; Potency, µM (titrated, usually from 59.6 µM), for inactives: at the highest dose activity, negative = inhibition, actives largely listed as inhibitors; purified Giardia FBPA; 290,000 compounds, 0.71% hits; note: potency is the fitted concentration of half-maximal effect; % is set by controls: 0 for no effect and ±100 for the full control effect; nearly all actives have a fitted effect of over 55% in size
Target sequence (A8B2U2 whole entry, looked up): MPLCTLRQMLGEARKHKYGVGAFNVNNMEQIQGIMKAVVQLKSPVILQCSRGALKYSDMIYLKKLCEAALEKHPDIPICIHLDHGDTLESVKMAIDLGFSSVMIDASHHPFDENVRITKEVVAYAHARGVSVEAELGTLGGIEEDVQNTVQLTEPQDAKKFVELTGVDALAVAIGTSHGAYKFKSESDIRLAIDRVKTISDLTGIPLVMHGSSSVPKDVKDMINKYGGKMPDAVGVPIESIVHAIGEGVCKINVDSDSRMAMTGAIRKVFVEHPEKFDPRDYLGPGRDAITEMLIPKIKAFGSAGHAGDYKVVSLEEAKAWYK
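Giardia FBPA (40 nM reagent) was preincubated 10 min at RT with compound (up to 57.5 uM final), then substrate plus GAPDH/TPI/NAD/arsenate coupling system with diaphorase/resazurin was added; resorufin fluorescence (525/598 nm) was read after 20 min.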
Numbers without * were called inactive; ? = inconclusive; · = no result given; + = active, no number; [ ] = dose if it differs, or a comment. Unless noted, calls come from the whole dose curve; as a rule, active = well fitted curve in the direction sought with a large enough effect; inconclusive = small, poorly fitted or top-dose-only effect, or another doubt; inactive = no such curve, though single readings can be large; an effect the other way counts as inactive or inconclusive.

SMILES	Cycloheximide cs	LmPK inhibitor	Tb PYK inh	Shiga inhibitor	RE007 growth inh	FBPA Giardia inh
Cc1ccc(NC(=O)CN2CCCCCC2)cc1Br	18.7*	-9.4%	-0.7%	73.1	?	?
COc1ccccc1CN(Cc1ccco1)c1cnc(S(C)(=O)=O)nc1C(=O)Nc1cc(C)ccc1C	·	·	-5.0%	·	·	·
O=C(NCC(c1ccc2c(c1)OCO2)N1CCN(c2ccccc2)CC1)c1ccccc1 (centres undefined)	·	·	-2.5%	·	·	·
Clc1ncnc2scc(C3COc4ccccc4O3)c12 (centres undefined)	6.7	6.5%	-8.9%	21.1	-4.9%	6.7%
CCCCOc1ccc(C(=O)Nc2ccc3c(c2)OCO3)cc1	17.8*	-1.0%	-1.8%	24.4	41.7%	0.6%
Nc1nc(NC(=O)c2ccc(Cl)cc2)nn1-c1ccccc1	17.3*	4.6%	2.9%	32.9	-3.6%	11.0%
COc1cc(NC(=O)C/C(C)=N/NC(=O)c2cccc(O)c2)c(OC)cc1Cl	29.9*	4.0%	-2.5%	128.7*	-17.3%	-0.6%
COc1ccc(/C=C/C(=O)Nc2ccccc2C(F)(F)F)cc1	24.4*	0.2%	8.8%	58.9*	22.4%	5.6%
Fc1ccc(/C=C/c2nnc(-c3cccs3)o2)cc1	30.7*	1.2%	-0.4%	75.1*	5.9%	9.2%
CCOC(=O)C1CCN(C(=O)CNC(=O)c2nn(-c3ccc(OC)cc3)c(=O)c3ccccc23)CC1	27.4*	-0.7%	-2.5%	27.6	8.4%	10.0%
CN(C)S(=O)(=O)N(CC(=O)NCCSCc1c(F)cccc1Cl)c1ccccc1	·	·	4.7%	·	·	·
COc1ccccc1CCNC(=O)c1ccoc1C	19.3*	-12.4%	3.4%	32.4	-5.9%	-5.8%
Cc1cc(C)cc(-n2c(SCC(=O)N3CCC(C)CC3)nc3c([nH]c4ccccc43)c2=O)c1	·	·	4.5%	·	·	·
CC(C)CNc1nc(C#N)nc(Nc2ccccc2)n1	·	·	·	·	·	1.9%
C/C(=N\Nc1nc(C(C)(C)C)cs1)c1ccccc1	57.3*	-2.7%	7.3%	134.5*	-24.1%	-9.3%
O=C(Cn1cc(C(=O)c2ccccc2F)c2ccccc21)NCc1ccco1	12.3	3.7%	-3.3%	-9.8	-4.6%	2.5%
COc1ccc2c(C)c(CCC(=O)NCCc3ccc(OC)c(OC)c3)c(=O)oc2c1	·	·	-1.0%	·	·	·
COc1ccc(C2=N[C@@H](C(C)C)CO2)cc1	63.8*	·	·	+	·	-0.6%[136 µM]
CC(C)(C)CC(C)(C)c1cc(Cc2cc(C(C)(C)CC(C)(C)C)cc(-n3nc4ccccc4n3)c2O)c(O)c(-n2nc3ccccc3n2)c1	·	·	-8.8%	·	·	·
Cc1ccc(CNC(=O)c2cc3c(=O)n(Cc4ccco4)ccc3nc2C)cc1	·	·	-3.3%	·	·	·
C=CCn1c(C)cc(C(=O)CSc2nnc(NC(C)C)s2)c1C	7.6	-4.0%	-3.0%	3.9	20.1%	0.8%
COc1ccc(C(=O)Oc2ccc(C(C)=O)cc2)c(OC)c1	29.8*	-0.5%	0.6%	56.3	-1.3%	-0.3%
CC1=NN(C(=O)c2ccc(C)o2)C(O)(c2ccccc2)C1 (centres undefined)	30.0*	-1.0%	-3.8%	+	-7.4%	4.6%
O=C(Nc1cnc2ccccc2c1)c1ccncc1	73.2*	1.5%	0.7%	183.2*	17.4%	-1.4%
COc1cccc(C(=O)COc2cccc(NC(=O)c3ccco3)c2)c1	5.4	-2.5%	-0.8%	14.6	10.7%	-5.6%
SMILES	Cycloheximide cs	LmPK inhibitor	Tb PYK inh	Shiga inhibitor	RE007 growth inh	FBPA Giardia inh
Nc1nc(-c2ccc3c(c2)OCCO3)c(CC(=O)O)s1	5.7	-6.9%	-9.9%	2.5	-15.7%	-6.8%
CSc1nn(-c2ccc(C(=O)OCC(=O)NC(=O)NC(C)C)cc2)c(=S)s1	26.7*	-1.5%	-7.2%	31.8	4.1%	-4.5%
C/C(=N\NC(=O)c1ccccc1-n1cccc1)c1ccccn1	·	·	3.2%	·	-14.5%	·
C[C@H]1CCC(=O)N(CCSc2ccc(Br)cc2)CC1	·	·	-2.9%	·	0.8%	·
CCC(=O)N(C)CCc1cc2c(c(OC)c1/C=N/Nc1ccc(C(=O)O)cc1)OCO2	35.2*	0.2%	-3.6%	36.4	1.8%	-12.1%
COC(=O)C/C=C\[C@@H](C)[C@@H](/C=N\O[C@@H](C)CN1CCCCc2nc(C)c(C)cc21)OC	·	·	·	·	·	-1.9%[12.9 µM]
O=C(c1ccco1)N1CCC2(CCCN(c3ncccn3)C2)CC1	·	·	-2.5%	·	·	2.4%
Cc1ccc(NC(=O)Nc2c[nH]c(=O)[nH]c2=O)c(Cl)c1	·	·	-2.8%	·	·	·
N/C(=N\OC(=O)c1ccc(F)cc1)c1cccc([N+](=O)[O-])c1	31.1*	-2.2%	2.9%	56.9*	-4.5%	-0.9%
CCn1cnc2sc(C(=O)Oc3ccc(Br)cc3)c(C)c2c1=O	30.0*	-3.5%	5.7%	64.3*	5.3%	-4.0%
CN(C)c1cccc(-c2cc(Nc3ccc(C(C)(C)C)cc3)ncn2)c1	·	·	7.6%	·	-6.1%	·
COc1cccc(-c2onc3ccc(C(=O)/C=C/N(C)C)cc23)c1	3.0	1.6%	-3.9%	-4.3	163.8%	15.1%
C=C(C)C(O)/C=C/c1ccc(Br)cc1 (centres undefined)	·	·	·	·	·	0.4%
O=C(Nc1cccc(NC(=O)c2ccc(-c3cccc(Br)c3)o2)c1)c1ccco1	58.4*	-1.2%	-9.6%	72.9*	-10.7%	-2.4%
O=C(O/N=C/c1ccc2c(c1)OCO2)c1ccccc1Cl	54.8*	?	·	131.9*	·	-8.9%
COc1ccc(Cn2cc(C(=O)c3ccc(Cl)cc3)c(=O)c3cc4c(cc32)OCO4)cc1	·	·	4.0%	·	·	·
O=C(CCNC(=O)c1ccc(Cl)cc1)Nc1nc2ccccc2[nH]1	·	·	-7.7%	·	10.6%	·
O=C(c1cc(COc2ccc(F)cc2F)on1)N1CCN(C2CCCC2)C(=O)C1	0.9	1.2%	-9.8%	25.7	-8.2%	2.5%
NC(=O)c1ccc(NCc2ccco2)c([N+](=O)[O-])c1	17.0*	1.1%	-3.1%	15.1	-2.1%	2.9%
O=C(c1csnn1)N1CCC2(CC1)CN(c1ccncc1)C2	·	·	-9.4%	·	·	-8.3%
Cc1ccc(C(=O)N/N=C/C=C/c2ccccc2)o1	22.4	-10.0%	-1.6%	118.9*	6.1%	-15.2%
CCCCCCC(=O)Nc1ccc(Br)cn1	30.2*	0.6%	-0.5%	50.3*	-8.8%	3.6%
Cc1cccc(C)c1NC(=O)CSc1nnc(-c2cnccn2)n1C	-2.4	3.7%	1.2%	-3.7	4.4%	·
O=C(COc1cccc(NC(=O)c2ccco2)c1)c1ccccc1	37.3*	-6.1%	-0.2%	62.0*	?	4.3%
O=C1c2ccccc2CC[C@H]1CNCCc1ccc(O)cc1	·	·	·	·	·	0.7%
CCCc1ccc(C(O)c2ncc(-c3ccc(C)cc3)[nH]2)cc1 (centres undefined)	·	·	-8.4%	·	-28.2%	·
